Laboratory results published in PubChem BioAssay AID463190 (Sanford-Burnham Center for Chemical Genomics, 2010).
The campaign covered roughly 330,000 compounds. About 7,300 (2.2%) were called active.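 The calls were made as follows: active = inhibition of at least 40%; inactive = the rest.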 For the sample, actives were picked, then their nearest neighbours and some compounds at random.

Test: growth inhibition of tim10-1 ts yeast – luminescence, uHTS, primary screen (AID 463190);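 also: mutant grown at 25 °C; 0% = DMSO wells with yeast and 100% = wells holding no yeast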
Settings: S. cerevisiae tim10-1 ts strain growth, BacTiter-Glo, 24 h; at 20 µM; active compounds read high

inhibition, active:
COc1ccc(NC(=O)c2cc3nc(-c4ccccc4)cc(C)n3n2)cc1OC 51.1%, N/C(=N\OC(=O)Cc1ccccc1[N+](=O)[O-])c1ccc(Br)cc1 57%, O=C(CSC(=S)N1CCOCC1)c1cc(Br)cc(Br)c1O 50.1%, S=c1[nH]nc(CSCc2ccc(Cl)cc2Cl)n1-c1ccccc1 41.3%, CCOC(=O)N1CCN(C(=O)c2cc3c(-c4ccc(Cl)cc4)nn(C)c3s2)CC1 40.4%, CCCCNC(=S)N/N=C1\CCCCc2ccccc21 47.7%, Cc1ccccc1Nc1nnc(SCC(=O)c2cc3ccccc3o2)s1 43.5%, CCNC(=S)N(CCc1c(C)[nH]c2ccc(C)cc12)Cc1ccco1 45.6%, CC(=O)Nc1ccc(/C=C/C(=O)c2ccccc2)cc1 51.4%, O=C(NNc1c2ccccc2nc2ccccc12)c1cc2ccccc2cc1O 48.9%, Cc1nc2ccccc2cc1OCc1ccc(F)cc1 40.5%, O=C(/C=C/c1ccc(Cl)cc1Cl)NCc1ccco1 41.9%, O=C(/C=C/c1cccs1)c1cc(Cl)ccc1OC(=O)N1CCOCC1 50.2%

inhibition, inactive:
Cc1ccc(SCC2=NNC(=O)C2)cc1 33.5%, COc1ccccc1C(=O)NCC(=O)OCC(=O)NNC(=O)c1ccc(Br)cc1 -10.1%, COc1ccc(CN2CC[C@H]3C=CC[C@@H](C(=O)N4CCOCC4)[C@H]3C2=O)cc1OC 6.76%, C=CCC1(CC=C)CCCN1C(=O)CC1C(=O)NCCN1Cc1ccccc1OC (stereo not drawn) 7.02%, Cc1c(C(=O)O)nnn1-c1nonc1N 3.56%, CCOC(=O)CCCCCC(=O)Nc1ccc2c(c1)CC(=O)N([C@@H](C)CO)C[C@H](C)[C@@H](CN(C)Cc1ccccc1)O2 -5.39%, C/C=C(/C)C(=O)O[C@@H]1c2cc3c(c4c2[C@@]2(CO4)C(=O)C(OC)=C(OC)C=C2C[C@@H](C)[C@H]1C)OCO3 13.3%, COc1ccc(C2=NO[C@@H]3C(=O)N(Cc4ccccc4)C(=O)[C@H]23)cc1OC 14.3%, COCCn1nnnc1CN1CCC(NC(=O)Nc2cccc(OC)c2)CC1 -0.459%, CC1=NNC(=O)C1CC(=O)N/N=C/c1ccncc1 (stereo not drawn) 7.67%, COc1ccc(CNC(=O)C[C@H]2C[C@H](C(=O)N3CCOCC3)[C@@]3(CCC4CCCC4)c4[nH]c5ccc(Cl)cc5c4CCN3C2=O)cc1OC 17%, CCOC(=O)c1cc(C#N)c(N2CCCCC2)nc1-c1ccccc1 -4.08%, O=C(c1cn2ccccc2n1)N1CCc2c([nH]c3ccccc23)C1c1ccccn1 (stereo not drawn) 22.4%, NS(=O)(=O)c1ccc(N2C(=O)C3C4CC(C(Br)C4Br)C3C2=O)cc1 (stereo not drawn) -7.31%, CCOC(=O)c1c(NC(=O)c2ccc(S(=O)(=O)N(C)CC3CCCO3)cc2)sc2c1CC(C)(C)NC2(C)C (stereo not drawn) 3.46%, Cc1cc(C)nc(SCC(=O)N(C)C)n1 9.12%, COC(=O)/C(C#N)=C/c1occc1C -13.8%, c1ccc(-c2cc(-c3ccccc3)[nH]n2)cc1 7%, O=S(=O)(Nc1ccccn1)c1cccc(S(=O)(=O)c2ccc(Cl)cc2)c1 14.9%, Cc1cc([N+](=O)[O-])c(-c2ccc(/C=N/n3cnnc3)o2)cc1Cl 16.2%, CSc1ccccc1NC(=O)COC(=O)CCCOc1ccc(C)cc1 7.06%, O=C(NC(=S)Nc1ccccc1N1CCCCC1)c1ccc(F)cc1 32.4%, S=c1[nH]nc(COc2ccccc2)n1-c1ccccc1 21.4%, O=C(CCNS(=O)(=O)c1ccccc1C(F)(F)F)NCc1ccc2c(c1)OCO2 23.1%, CCOC(=O)c1cc(C(C)C)sc1NC(=O)COC(=O)c1nccnc1N 9.86%, Cc1ccc(S(=O)(=O)N2CCN=C2SCc2c(F)cccc2Cl)cc1 -8.21%, COc1ccc(NC(=O)CCCNC(=O)Cn2cnc3sc4c(c3c2=O)CCCC4)cc1OC -24.1%, CC(C)(C)c1ccc(CN2C(=O)c3ccccc3S2(=O)=O)cc1 15%, O=C(CSc1ccc2nnc(-c3ccccc3)n2n1)N1CCCc2ccccc21 -0.717%, COCCN(CCOC)c1nc(N)c2c(N)nc3c(c2c1C#N)CC(=O)N3Cc1ccc(Cl)cc1 28.9%, OC(COCCC12CC3CC(CC(C3)C1)C2)CN1CCCCC1 (stereo not drawn) 4.4%, CCOC(=O)Cc1csc(SCC(=O)Nc2ccc(C)cc2F)n1 18.9%, CC(c1cccnc1)N(CCN(C)C)C(=O)Nc1ccc(Cl)c(Cl)c1 (stereo not drawn) 4.37%, CCOC(=O)c1cnc(SCc2nc(N)nc(Nc3ccc(OC)cc3)n2)nc1N 17.6%, C/C=C(\C)C(=O)NCCN1C2=NC[C@H](Cc3ccc(O)cc3)N2C[C@@H]1Cc1ccc(OC)cc1 -7.43%, CCCCN(C)CCNC(=O)C1CCCN(S(=O)(=O)c2cccc3nsnc23)C1 (stereo not drawn) 8.01%, O=C(O)c1ccn(COc2ccc(Br)cc2)n1 -4%, CCOC(=O)C1CCCN(S(=O)(=O)c2ccc3c(c2)C(C)(C)C(=O)N3C)C1 (stereo not drawn) -10.8%, Cc1ccc(CS(=O)(=O)c2ncc(Cl)c(C(=O)Nc3nnc(C)s3)n2)cc1 20.6%, O=C(Nc1ccc2cn[nH]c2c1)c1ccc(S(=O)(=O)N2CCOCC2)cc1 -2.72%, Fc1ccccc1-c1cc2cc3c(cc2cn1)OCO3 -19.8%, CC(C)C(OC(=O)c1cccs1)C(=O)NC1CCCCC1 (stereo not drawn) 14.5%, O=C(Nc1cccc(Cl)c1)C1CCCN(c2cnccn2)C1 (stereo not drawn) -8.48%, O=C(Nc1ccc(C(=O)NCc2ccccc2Cl)cc1)C1=CSCCO1 -4.56%, COc1nc(NCc2ccc(Cl)cc2)nc(OC)n1 6.89%, COc1ccc(NC(=O)c2ccc(C#CC(C)(C)O)cc2)cc1 9.08%, Cc1oc(CC(C)C)c(CN2CCCC2)c1C(=O)O 3.08%, O=C(Nc1ccc(Cl)cc1)Nc1nnc(/C=C/c2ccccc2)s1 5.19%, Cc1ccccc1C1=N/C(=C/c2cccnc2)C(=O)O1 31.3%, O=C(CC1NCCc2ccccc21)Nc1cccc(Cl)c1 (stereo not drawn) 34.9%
